Assay results: the supplement of paper PMC10515830
Structures can show the parent of a compound that is named as a salt.

Each compound was assayed on Danio rerio larvae (5 dpf) (assay: difference in habituation to acoustic stimuli vs DMSO (percentage points); higher = more habituation than DMSO). Conditions: 10 µM; exposure time 6 h.
Summary of the method: (§1)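 Wild-type 5 dpf zebrafish larvae in 96-well plates were given 100 µL egg water containing library compound at 10 µM final for 6 h. After 3 h of exposure, plates at 28.5 ℃ were photographed every 6 s during a 3-h programme of moving lines and 100 ms, 400Hz tones. Z-LaP Tracker (a DeepLabCut model) quantified each behaviour, averaged over 48 larvae per compound. Values are the compound mean minus the DMSO-vehicle control, in percentage points.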

SMILES | difference in habituation to acoustic stimuli
C[C@H]1COc2c(N3CCN(C)CC3)c(F)cc3c(=O)c(C(=O)O)cn1c23 [Levofloxacin] | 2.74
CC(C)(C(=O)c1cccnc1)c1cccnc1 [Metyrapone] | 1.75
NS(=O)(=O)c1cc2c(cc1C(F)(F)F)NCNS2(=O)=O [Hydroflumethiazide] | -1.14
CC(C)C(=O)OCC(=O)[C@@]12O[C@H](C3CCCCC3)O[C@@H]1C[C@H]1[C@@H]3CCC4=CC(=O)C=C[C@]4(C)[C@H]3[C@@H](O)C[C@@]12C [Ciclesonide] | -5.49
CN1CCC[C@@H]1CCO[C@](C)(c1ccccc1)c1ccc(Cl)cc1 [Clemastine (fumarate)] | -2.97
CC(=O)O[C@]1(C(C)=O)CC[C@H]2[C@@H]3C=C(C)C4=CC(=O)CC[C@]4(C)[C@H]3CC[C@@]21C [Megestryl Acetate] | -8.79

These compounds were tested on Danio rerio larvae (5 dpf) (assay: difference in combined optomotor response to red, green and blue moving lines vs DMSO (percentage points); higher = stronger optomotor response than DMSO). Conditions: 10 µM; exposure time 6 h.
Summary of the method: as §1

SMILES | difference
COc1cc(Cc2cnc(N)nc2N)cc(OC)c1OC [Trimethoprim] | 12.7
C=CC[N+]1([C@H]2C[C@H]3[C@@H]4CC[C@H]5C[C@H](O)[C@@H](N6CCOCC6)C[C@]5(C)[C@H]4CC[C@]3(C)[C@H]2OC(C)=O)CCCC1 [Rocuronium (bromide)] | -2.53
CCOc1ccc2ccccc2c1C(=O)N[C@@H]1C(=O)N2[C@@H]1SC(C)(C)[C@@H]2C(=O)O [Nafcillin (sodium salt hydrate)] | 5.58
CN1C(C(=O)Nc2ccccn2)=C(O)c2ccccc2S1(=O)=O [Piroxicam] | -0.889
CC(=O)O[C@H]1C[C@@H]2CC[C@@H]3[C@H](CC[C@@]4(C)[C@H]3C[C@H]([N+]3(C)CCCCC3)[C@@H]4OC(C)=O)[C@@]2(C)C[C@@H]1N1CCCCC1 [Vecuronium (bromide)] | -1.83
O=C1[C@@H]2[C@H]3CC[C@H](C3)[C@@H]2C(=O)N1C[C@@H]1CCCC[C@H]1CN1CCN(c2nsc3ccccc23)CC1 [Lurasidone] | -17
CC(=O)CCCCn1c(=O)c2c(ncn2C)n(C)c1=O [Pentoxifylline] | 6.01
CNS(=O)(=O)CCc1ccc2[nH]cc(C3CCN(C)CC3)c2c1 [Naratriptan (hydrochloride)] | -2.72
C[C@]12C=CC(=O)C=C1CC[C@@H]1[C@@H]2[C@@H](O)C[C@@]2(C)[C@H]1CC[C@]2(O)C(=O)CO [Prednisolone] | 7.45
CN(C)CCC(c1ccc(Cl)cc1)c1ccccn1 (centres undefined) [Chlorpheniramine (maleate)] | -4.02
COc1ccc2c(c1)c(CC(=O)O)c(C)n2C(=O)c1ccc(Cl)cc1 [Indomethacin] | 1.47
COc1ccc(C(=O)CC(=O)c2ccc(C(C)(C)C)cc2)cc1 [Avobenzone] | -2.39
Cc1cc(C(C)(C)C)c(O)c(C)c1CC1=NCCN1 [Oxymetazoline (hydrochloride)] | 0.729
N[C@@H]1CCCCN(c2c(F)cc3c(=O)c(C(=O)O)cn(C4CC4)c3c2Cl)C1 [Besifloxacin (hydrochloride)] | 0.455
Cc1ccccc1N1C(=O)c2cc(S(N)(=O)=O)c(Cl)cc2NC1C (centres undefined) [Metolazone] | 1.31
CNCc1ccc(-c2[nH]c3cc(F)cc4c3c2CCNC4=O)cc1 [Rucaparib] | 11
Nc1nc(F)nc2c1ncn2[C@@H]1O[C@H](COP(=O)(O)O)[C@@H](O)[C@@H]1O [Fludarabine Phosphate] | 6.27
C=C[C@H]1CN2CC[C@H]1C[C@H]2[C@H](O)c1ccnc2ccc(OC)cc12 [Quinine] | -0.242
O=c1[nH]cc(F)c(=O)[nH]1 [5-Fluorouracil] | 0.269

SMILES | difference
CCCN(CCc1cccs1)[C@H]1CCc2c(O)cccc2C1 [Rotigotine] | -15.9
CN(C)C(=O)c1cc2cnc(Nc3ccc(N4CCNCC4)cn3)nc2n1C1CCCC1 | 0.1
OCCN(CCO)c1nc(N2CCCCC2)c2nc(N(CCO)CCO)nc(N3CCCCC3)c2n1 [Dipyridamole] | 6.89
COc1ccc(C[C@@H](C)NC[C@H](O)c2ccc(O)c(NC=O)c2)cc1 [Arformoterol (tartrate)] | -2.14
O=C(O)COCCN1CCN(C(c2ccccc2)c2ccc(Cl)cc2)CC1 (centres undefined) [Cetirizine (hydrochloride)] | 6.72
CC1(C)C[C@@H]1C(=O)N/C(=C\CCCCSC[C@H](N)C(=O)O)C(=O)O [Cilastatin] | 10.5
CNCCC=C1c2ccccc2CCc2ccccc21 [Nortriptyline (hydrochloride)] | -2.39
CC(=O)OCC(=O)[C@@]1(OC(C)=O)[C@@H](C)C[C@H]2[C@@H]3C[C@H](F)C4=CC(=O)C=C[C@]4(C)[C@@]3(F)[C@@H](O)C[C@@]21C [Diflorasone Diacetate] | -4.79
CC(=O)OCC(CCn1cnc2cnc(N)nc21)COC(C)=O [Famciclovir] | 4.52
COc1cc(CNC(=O)CCCC/C=C/C(C)C)ccc1O [Capsaicin] | 5.27
CN(C)C/C=C/C(=O)Nc1cc2c(Nc3ccc(F)c(Cl)c3)ncnc2cc1O[C@H]1CCOC1 [Afatinib (maleate)] | 8.09
COc1ccc(CC(C)NCC(O)c2ccc(O)c(NC=O)c2)cc1 (centres undefined) [Formoterol (hemifumarate hydrate)] | 1.18
OC[C@H]1NC[C@H](O)[C@@H](O)[C@H]1O [1-Deoxygalactonojirimycin (hydrochloride)] | 3.06
C[C@H]1COc2c(N3CCN(C)CC3)c(F)cc3c(=O)c(C(=O)O)cn1c23 [Levofloxacin] | 4.84
CC(C)(C(=O)c1cccnc1)c1cccnc1 [Metyrapone] | 4.5
NS(=O)(=O)c1cc2c(cc1C(F)(F)F)NCNS2(=O)=O [Hydroflumethiazide] | -2.31
CC(C)C(=O)OCC(=O)[C@@]12O[C@H](C3CCCCC3)O[C@@H]1C[C@H]1[C@@H]3CCC4=CC(=O)C=C[C@]4(C)[C@H]3[C@@H](O)C[C@@]12C [Ciclesonide] | 9.17
CN1CCC[C@@H]1CCO[C@](C)(c1ccccc1)c1ccc(Cl)cc1 [Clemastine (fumarate)] | 6.17
CC(=O)O[C@]1(C(C)=O)CC[C@H]2[C@@H]3C=C(C)C4=CC(=O)CC[C@]4(C)[C@H]3CC[C@@]21C [Megestryl Acetate] | -10.8
